Compounds without any hit were thinned out: in the full panel of roughly 83,000, 20% have a hit.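 48-hour exposure, single concentration, 96-well plates; percent growth endpoint where 0 means no net growth. Active: below 10.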 Values without a mark were called inactive. Active and inactive are the calls of the source.

Holding throughout (test): NCI-60 one-dose screen, 48 h (100 = growth as untreated, 0 = no growth, -100 = all killed)
In assay [1] the test system is HCT-15 colon. To be noted: 10 µM.
For assay [2], the system named is HT29 colon. To be noted: 10 µM.
Assay [3] deals with SNB-75 CNS. The conditions noted are these: 10 µM.
Assay [4] deals with SNB-19 CNS. The conditions noted are these: 10 µM.
Assay [5] concerns U251 CNS. To be noted: 10 µM.
The test system of assay [6] is PC-3 prostate. The conditions noted are these: 10 µM.
Assay [7] has as its system SK-MEL-5 melanoma. To be noted: 10 µM.
Assay [8] has as its system UACC-62 melanoma. The conditions noted are these: 10 µM unless noted.
The test system of assay [9] is LOX IMVI melanoma. The conditions noted are these: 10 µM.
For assay [10], the system named is SK-MEL-28 melanoma. To be noted: 10 µM.
For assay [11], the system named is SK-MEL-2 melanoma. To be noted: 10 µM.
Assay [12] concerns SN12C renal. To be noted: 10 µM.
Assay [13] has as its system UO-31 renal. The conditions noted are these: 10 µM.
Assay [14] has as its system TK-10 renal. The conditions noted are these: 10 µM unless noted.
Assay [15] concerns ACHN renal. To be noted: 10 µM.
In assay [16] the test system is CAKI-1 renal. The conditions noted are these: 10 µM.
The test system of assay [17] is A498 renal. To be noted: 10 µM.
Assay [18] relates to CCRF-CEM leukemia. To be noted: 10 µM.
Assay [19] relates to MOLT-4 leukemia. The conditions noted are these: 10 µM.
Assay [20] deals with EKVX NSCLC. To be noted: 10 µM.

Regarding `CC1(C(N)=O)CCC(C(=O)O)C1(C)C` (configuration not stated), the growth in assay [1] is 96.4%; in assay [2], 104%; in assay [3] it was 92.4%; in [4], 99%; in assay [5], 98.2%; in assay [6], 98.1%. For the same compound, the growth was 98% in [7]; 87% in assay [8]; 104% in [9]; 103% in assay [10]; 104% in assay [11]; 89.1% in [12]. For the same compound, the growth in assay [13] was 85.9%; in [14], 97.7%; in [15] it was 102%; in assay [16] it was 99%; in assay [17], 106%; in assay [18], 104%. In [19], the growth was 123%.
`C=C[Si](OC(C)=O)(OC(C)=O)OC(C)=O`: the growth in assay [1] was 103%; in assay [2], 101%; in assay [3], 95.5%; in assay [4], 109%; in [5] it was 100%; in assay [6] it was 91.6%. Moreover, the growth was 104% in assay [7]; 116% in assay [8]; 98.4% in assay [9]; 104% in [10]; 109% in assay [11]; 110% in assay [12]. For the same compound, the growth is 79.3% in [13]; 105% in [14]; 97.3% in assay [15]; 96.4% in assay [16]; 94.2% in assay [17]; 88% in assay [18]. Further, the growth in assay [19] is 98.3%.
For `COc1ccc(-c2cc3c(nn2)-c2ccccc2C3=O)cc1`, the growth was 36.7% in [1]; -24.8% (active) in assay [2]; -4.76% (active) in assay [3]; 78.9% in assay [4]; -3.45% (active) in [5]; 18% in assay [6]. Moreover, the growth in [7] was 85.3%; in assay [8], 84.7%; in assay [9], 43.3%; in assay [10], -49.3% (active); in assay [11], 65.5%; in assay [12] it was 72.7%. Further, the growth was 89.7% in [13]; 32.1% in [14]; 73.5% in assay [15]; 28.9% in assay [16]; 102% in assay [17]; 28.6% in assay [18]. The growth in [19] was 57.1%.
Take `C=CC(O)CCC` (configuration not stated): the growth in assay [1] is 98%; in assay [2], 99.7%; in [3], 95.7%; in assay [4], 100%; in assay [5], 92.8%; in assay [6], 90%. Further, the growth in assay [7] was 107%; in [8], 95.9%; in assay [9], 98.6%; in assay [10], 98.3%; in assay [11], 122%; in [12], 99.5%. In addition, the growth in assay [13] is 89.9%; in assay [14] it was 102%; in [15] it was 98.5%; in [16] it was 92.1%; in assay [17], 108%; in [18], 98.4%. Moreover, the growth in [19] was 110%.
With `NCCCN`, the growth in assay [1] was 101%; in [2], 111%; in [3] it was 79.8%; in assay [4], 104%; in assay [5], 95.5%; in assay [6], 102%. The growth in [7] was 102%; in assay [8], 109%; in [9], 112%; in [10], 104%; in [11], 122%; in assay [12], 101%. The growth in assay [13] is 92.6%; in assay [14], 107%; in assay [15], 103%; in assay [16] it was 98.3%; in assay [17], 114%; in [18], 101%. Besides, the growth in assay [19] was 112%.
Turning to `CC(=O)NCc1cc(C)c(C)cc1C`, the growth in [1] was 105%; in assay [2], 97.2%; in assay [3], 87.9%; in assay [4], 109%; in assay [5], 97.9%; in assay [6], 93.5%. Moreover, the growth in assay [7] is 104%; in assay [8] it was 109%; in assay [9], 98.6%; in assay [10] it was 103%; in assay [11] it was 98%; in [12], 103%. The growth in assay [13] is 83.6%; in assay [14], 92.6%; in assay [15], 104%; in [16], 98.8%; in [17] it was 118%; in assay [19], 96.2%.
For the compound `c1cc2cccc3c4cccc5cccc(c(c1)c23)c54`, the growth in [1] is 99.9%; in assay [2] it was 110%; in assay [3], 88.5%; in [4], 99.5%; in assay [5] it was 120%; in assay [6] it was 93.5%. Besides, the growth is 102% in assay [7]; 93.2% in assay [8]; 97.7% in [9]; 107% in assay [10]; 98.7% in assay [11]; 104% in [20]. Further, the growth in [12] is 98.6%; in [14], 102%; in assay [15] it was 102%; in assay [17] it was 116%; in [18], 103%; in [19], 105%.
Turning to `O=C1C=CC(=O)N1c1ccc(I)cc1Cl`, the growth is 99.9% in assay [1]; 100% in assay [2]; 103% in assay [3]; 98.4% in assay [4]; 99.5% in [5]; 75.7% in [6]. The growth in [7] was 102%; in assay [8], 104%; in assay [9], 101%; in [10] it was 107%; in [11], 114%; in [12], 101%. Further, the growth is 94% in assay [13]; 104% in assay [15]; 99.1% in assay [17]; 85.9% in [18]; 128% in assay [19].
For the compound `CCCCCCCCCCC1CO1` (configuration not stated), the growth is 104% in [1]; 108% in [2]; 94% in assay [3]; 103% in assay [4]; 97.8% in assay [5]; 102% in assay [6]. Further, the growth is 100% in [7]; 112% in [8]; 102% in assay [9]; 98.4% in assay [10]; 118% in assay [11]; 102% in assay [12]. Also, the growth in assay [13] is 82.2%; in [14], 112%; in assay [15] it was 109%; in assay [16] it was 104%; in [17] it was 108%; in assay [18] it was 97.2%. Moreover, the growth in assay [19] was 105%.

The values are drawn from PubChem BioAssay (NCI).
